Results published in PubChem BioAssay AID651636 (Sanford-Burnham Center for Chemical Genomics, 2012).
In all, about 360,000 compounds went through this assay and about 3,000 (0.83%) were called active. The entries come from a sample that favours actives as a whole. Values without a mark were called inactive. No stated cut-off is given here; in the data, active means inhibition above about 38%; inactive means the rest.

What follows are compounds tested against G-protein coupled receptor 183 (Homo sapiens) (UniProt P32249) (assay: EBI2 receptor antagonists, beta-arrestin recruitment, primary screen, cell-based, luminescence, 7a,25-OHC stimulation, uHTS (AID 651636;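 further: enzyme fragment complementation signal reports receptor beta-arrestin coupling in cells; 0% = agonist plus DMSO wells and 100% = wells without agonist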)). Details: 7a,25-OHC stimulated, at 5 µM, stronger effect = higher value.
G-protein coupled receptor 183 (Homo sapiens), sequence (P32249 whole entry, looked up, the tested form may be a part): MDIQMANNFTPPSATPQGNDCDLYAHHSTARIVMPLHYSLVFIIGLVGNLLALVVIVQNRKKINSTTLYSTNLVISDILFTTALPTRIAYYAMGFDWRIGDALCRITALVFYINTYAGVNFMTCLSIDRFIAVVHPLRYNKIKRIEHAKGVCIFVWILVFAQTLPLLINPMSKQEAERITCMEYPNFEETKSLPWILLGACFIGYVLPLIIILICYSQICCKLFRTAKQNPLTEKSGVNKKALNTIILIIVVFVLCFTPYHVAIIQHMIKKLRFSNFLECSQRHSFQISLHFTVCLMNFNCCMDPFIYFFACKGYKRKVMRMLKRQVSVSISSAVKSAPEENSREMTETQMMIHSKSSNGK

| Structure (SMILES) | inhibition |
| --- | --- |
| CC(=O)c1ccc(NC(=O)CCc2nnc3ccc(NCc4ccco4)nn23)cc1 | -2.75% |
| COc1ccc(S(=O)(=O)N(C)C[C@H]2Oc3c(NC(=O)Nc4ccc5c(c4)OCO5)cccc3C(=O)N([C@H](C)CO)C[C@@H]2C)cc1 | 5.07% |
| CN1CCN(c2cc(=O)n(-c3ccc(Cl)cc3)c(=O)[nH]2)CC1 | -7.79% |
| Cc1ccc2c(C)c(C(=O)N3CCN(c4ccncc4)CC3)oc2c1C | 1.76% |
| CO[C@@H]1CN(C)C(=O)c2cc(NC(=O)C3CC3)ccc2OC[C@H](C)N(C(=O)CN2CCOCC2)C[C@@H]1C | -1.87% |
| CCN(C(=O)CSc1ncnc2sccc12)c1c(N)n(Cc2ccccc2)c(=O)[nH]c1=O | -7.44% |
| Cc1ccc(-c2c(C)n([O-])c3c([n+]2=O)CCC3)cc1 | 0.406% |
| O=C(/C=C/c1cccc(C(F)(F)F)c1)N1CCN(c2ccccn2)CC1 | 55% (active) |
| CSCCC(c1nnnn1Cc1ccccc1)N1CCN(C/C=C/c2ccccc2)CC1 (centres undefined) | 19.1% |
| O=C(CN1C(=O)NC2(CCCCC2)C1=O)N1CCN(C(=O)c2cccs2)CC1 | -15.2% |
| COC(=O)c1cccc(NS(C)(=O)=O)c1 | 1.19% |
| COC(=O)[C@]12CCCCC=C1N(Cc1ccc3c(c1)OCO3)C(=O)[C@H](CC(=O)NCc1cccs1)C2 | 0.7% |
| CC(=O)c1ccc(S(=O)(=O)N2CCN(C(=O)/C=C/c3ccc4ccccc4n3)CC2)cc1 | 62.3% (active) |
| CC(=O)Nc1ccc(N2C(=O)CCC2=O)cc1C | 4.9% |
| COc1ccccc1N1CCN(c2nc(C)cc(=O)[nH]2)CC1 | -15.3% |
| O=C1C(=O)N(c2ccccc2)c2ccccc21 | 4.82% |
| CC(=O)c1ccc(S(=O)(=O)N2CCN(c3nc4c(C)c(C)ccc4cc3C#N)CC2)cc1 | 15.8% |
| CCOC(=O)N1CCN(C(=O)COc2ccc(Cl)cc2C)CC1 | 63.5% (active) |
| N#CC1=C(SCc2ccc(C#N)cc2)N=C(N)C(c2nc(-c3ccccc3)cs2)C12CCCCC2 (centres undefined) | 15.1% |
| Cc1cc(Cl)c2oc(C(=O)NC(C)c3ccncn3)c(C)c2c1 (centres undefined) | -2.48% |
| CCN(CC)S(=O)(=O)c1ccc(Cl)c(C(=O)NC(C)C(c2cccs2)N2CCCC2)c1 (centres undefined) | -5.7% |
| O=C(CCNS(=O)(=O)c1ccccc1)NCCCc1ccccc1 | -0.453% |

| Structure (SMILES) | inhibition |
| --- | --- |
| CN(CC(=O)Nc1ccc(OC(F)F)cc1)S(=O)(=O)/C=C/c1ccccc1 | 1.52% |
| COc1ccccc1N1CCN(C(=O)c2ccc(NC3=NC4CS(=O)(=O)CC4S3)cc2)CC1 (centres undefined) | -5.44% |
| CCC1CO/C(=C(\C(=C(Cl)Cl)N2CCOCC2)[N+](=O)[O-])N1 (centres undefined) | -3.56% |
| O=C(Cc1ccccc1Cl)N1CCN(c2ccccn2)CC1 | 7.34% |
| O=C(/C=C/c1ccccc1[N+](=O)[O-])OCC(=O)N1CCCC1 | -0.221% |
| OC[C@@H]1CN(Cc2ccncc2)C[C@H](n2cnc3c(N4CCN(c5ccccc5)CC4)ncnc32)O1 | 13.5% |
| COC(=O)c1ccc(/C=N/N2C(C)CCCC2C)cc1 (centres undefined) | -2.67% |
| CCC(C)(C)NC(=O)c1cc([N+](=O)[O-])ccc1N1CCCCC1 | 79.2% (active) |
| Cc1ccc([N+](=O)[O-])cc1S(=O)(=O)N1CCCN(C)CC1 | -7.92% |
| O=C(CCCC(=O)N(CC(=O)NC1CCCC1)Cc1ccccc1Cl)Nc1ccccn1 | -4.48% |
| O=C(CSc1nc(C2CC2)nc2ccccc12)Nc1cccc(O)c1 | -2.33% |
| CC(Oc1ccc(Cl)cc1)C(=O)Nc1ncccn1 (centres undefined) | -3.28% |
| COC(=O)c1cccc([N+](=O)[O-])c1CS(=O)(=O)c1ccc(C)cc1 | -6.03% |
| CC1CCCN(CC(=O)Nc2cc(Cl)ccc2Oc2ccccc2)C1 (centres undefined) | 6.08% |
| CCNC(=O)COc1cc(C)c(Br)c(C)c1 | -7.22% |
| COc1ccc(/C=C/C(=O)c2cc(Br)ccc(=O)c2O)cc1 | -0.626% |
| CC(C)OC(=O)CN1C(=O)C(=O)c2ccccc21 | 54.2% (active) |
| Cc1cc(C(=O)N2CCN(c3ccccn3)CC2)c(C)o1 | -3.6% |
| Cc1ccc(CN2CC(C(=O)N3CCN(S(=O)(=O)c4ccccc4)CC3)CC2=O)cc1 (centres undefined) | 3.15% |
| Oc1c(CN2CCN(c3ccc(F)cc3)CC2)cc(Cl)c2cccnc12 | 54.1% (active) |
| O=C(CSc1ccc(Cl)cc1)NC1CC1 | -0.473% |
| CCOC(=O)C1CCN(C(=O)COc2cccc3ccccc23)CC1 | 6.68% |
